Test results published in ChEMBL document CHEMBL1157539, “Thousands of chemical starting points for antimalarial lead identification” (Nature, 2010).

Assays:
Assay type in all cases: functional
Plasmodium falciparum [1] = assay: GSK_TCMDC: Inhibition of Plasmodium falciparum 3D7 in whole red blood cells, using parasite LDH activity as an index of growth. Test compounds present at 2uM
Plasmodium falciparum [2] = assay: GSK_TCMDC: Inhibition of Plasmodium falciparum Dd2 in whole red blood cells, using parasite LDH activity as an index of growth. Test compounds present at 2uM
HepG2 = assay: GSK_TCMDC: Percent inhibition of human HepG2 cell line. Test compounds present at 10uM.

Row | Structure (SMILES) | Inhibition (Plasmodium falciparum [1]) | Inhibition (Plasmodium falciparum [2]) | Inhibition (HepG2)
1 | COc1ccc2ncc(C#N)c(CCN3CCC(NCc4ccc5c(n4)NC(=O)CS5)CC3)c2n1.Cl | 89% | 17% | 9%
2 | N#Cc1ccc(Cn2ccc3c4c(N)nc(N)nc4ccc32)cc1 | 92% | 95% | 64%
3 | Cc1cccc(C(=O)Nc2ccnc(N3CCC(N(C)Cc4cccc(C#N)c4)CC3)c2)c1.O=C(O)C(F)(F)F | 100% | 52% | 5%
4 | Nc1nc(N)c2c(ccc3c2ccn3C2C=CCCC2)n1 (stereo not drawn) | 94% | 65% | 68%
5 | Brc1cc(CNCCCNc2nc3ccccc3[nH]2)sc1Br.Cl | 100% | 21% | 10%
6 | O=C(/C=C/c1ccc(Cl)c(Cl)c1)NCCCCCN1CCC(NC(=O)c2cccc(Cl)c2)CC1 | 98% | 23% | 12%
7 | CC(C)C(=O)ONC1=NC(=N)N(OCCCOc2cc(Cl)c(Cl)cc2Cl)C(C)(C)N1 | 95% | 96% | 64%
8 | Cc1cccc2nc(-c3ccc(-c4ccc(NC(=O)Nc5cccc(C#N)c5)cc4)s3)[nH]c12 | 100% | 100% | 33%
9 | O=C(/C=C/c1ccc(-c2ccccc2)cc1)NCCCCCN1CCC(c2c[nH]c3ccccc23)CC1 | 97% | 23% | 91%
10 | CC(C)CNC(=O)c1ccnc(-c2ccc(CNC3Cc4ccccc4C3)cc2)c1.O=C(O)C(F)(F)F | 99% | 29% | 25%
11 | O=C(O)C(F)(F)F.c1ccc(CCNCc2ccc(-c3ccc(CNC4CCN(Cc5ccccc5)CC4)cc3)nc2)cc1 | 100% | 99% | 34%
